Holding throughout (assay): NCI-60 one-dose screen, 48 h (100 = growth as untreated, 0 = no growth, -100 = all killed)
Holding throughout (conditions): 10 µM unless noted

Test [1] relates to HCT-15 colon.
For test [2], the system named is HT29 colon.
The subject of test [3] is SNB-75 CNS.
In test [4] the test system is SNB-19 CNS.
Test [5] concerns U251 CNS.
Test [6] has as its system PC-3 prostate.
Test [7] relates to SK-MEL-5 melanoma.
The subject of test [8] is UACC-62 melanoma.
In test [9] the test system is LOX IMVI melanoma.
Test [10] relates to SK-MEL-28 melanoma.
For test [11], the system named is SK-MEL-2 melanoma.
Test [12] deals with EKVX NSCLC.
The subject of test [13] is SN12C renal.
Test [14] relates to UO-31 renal.
Test [15] concerns TK-10 renal.
For test [16], the system named is ACHN renal.
Test [17] deals with CAKI-1 renal.
For test [18], the system named is A498 renal.
The subject of test [19] is CCRF-CEM leukemia.
In test [20] the test system is MOLT-4 leukemia.

Values joined by “and” are separate entries in the source; they are usually repeats but may differ in a detail not shown here. Identical values can stand only once. The panel holds about 83,000 compounds, 20% with a hit somewhere; the sample as a whole holds those more often.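 Method: cells in 96-well plates; compound added at one concentration; 48 h incubation; percent growth measured; values under 10 scored active.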 Values without a mark were called inactive. Active and inactive are the calls of the source.

Experimental findings from PubChem BioAssay (NCI) are described below.

For `N#Cc1cc(-c2ccnc(Nc3ccc(NC(=O)CCl)cc3)n2)ccc1N1CCCC1`, the growth in [1] was -45.7% (active); in test [2] it was -56.9% (active); in test [3], -17.5% (active); in test [4], 5.98% (active); in test [5], -33.1% (active); in test [6], 8.3% (active). Also, the growth was -96% (active) in test [7]; -71.3% (active) in test [8]; -84.8% (active) in [9]; -52.4% (active) in test [10]; -39.9% (active) in [11]; 12% in test [12]. The growth in test [13] was -39.4% (active); in [14], -71.9% (active); in test [15], 9.16% (active); in test [16] it was -24.6% (active); in [17], -40.4% (active); in test [18] it was 16.1%. Besides, the growth in test [19] was 0.0905% (active); in test [20], -7.09% (active).

For the compound `CCN1C(=O)N(c2ccccc2)C2NC(=S)N(/N=C/C=C/c3ccccc3)C21` (stereo not given), the growth was 12.6% in test [1]; 4.84% (active) in test [2]; 35.5% in test [3]; 22.6% in test [4]; 13.9% in test [5]; 14% in test [6]. In addition, the growth in test [7] is 3.14% (active); in test [8] it was 20%; in test [9], 14.8%; in test [10], 60.1%; in test [11] it was 16.8%; in [12], 23.2%. For the same compound, the growth in test [13] was 19.8%; in test [14] it was 35.5%; in test [15], 50.1%; in [16], 21.7%; in [17] it was 29.6%; in test [18] it was 6.81% (active). The growth was 3.8% (active) in test [19] and 8.35% (active) in test [20].

For the compound `CC[C@@H]1NC(=O)[C@H]([C@H](O)[C@H](C)C/C=C/c2ccc(CN3C(=O)C(C)=C(C)C3=O)cc2)N(C)C(=O)[C@H](C(C)C)N(C)C(=O)[C@H](CC(C)C)N(C)C(=O)[C@H](CC(C)C)N(C)C(=O)[C@@H](C)NC(=O)[C@H](C)NC(=O)[C@H](CC(C)C)N(C)C(=O)[C@H](C(C)C)NC(=O)[C@H](CC(C)C)N(C)C(=O)CN(C)C1=O`, the growth is 67.8% in test [1]; 64.9% in [2]; 72.8% in test [3]; 76.1% in test [4]; 71.2% in [5]; 39.8% in [6]. Further, the growth in test [7] was 60.5%; in [8] it was 73.3%; in test [9], 68.6%; in [10], 82.3%; in test [11], 81%; in test [12], 49.1%. Besides, the growth in test [13] was 83.9%; in test [14], 57.3%; in [15], 75%; in test [16] it was 74.7%; in test [17], 86.3%; in test [18], 54.2%. In addition, the growth in test [19] is 63.6%; in test [20] it was 62.4%.

For `COc1cc(/C=C2/C=C(c3ccc(C(C)(C)C)cc3)N(CCc3ccc(S(N)(=O)=O)cc3)C2=O)cc(OC)c1OC`, the growth in [1] was 30.3%; in [2] it was 8.93% (active); in test [3], 65.9%; in test [4] it was 69%; in test [5], 41.7%; in test [6] it was 8.07% (active). Besides, the growth in test [7] was 32.1%; in [8] it was 59%; in [9], 42.2%; in test [10], 61.9%; in [11] it was 79.2%; in [12], 51.3%. The growth in test [13] was 64.7%; in test [14] it was 37.1%; in test [15], 82.1%; in test [16], 49.5%; in test [17] it was 71.6%; in [18], 82.4%. Besides, the values for the growth in test [19] and in test [20] were 29.3% and 16.3%, respectively.

Consider `CC12CCC(C(=O)CC1=O)C2(C)C` (stereo not given), for which the growth was 103% and 106% in [1]; 108% and 109% in test [2]; 87.5% and 95.1% in [3]; 107% and 105% in test [4]; 99.6% and 100% in test [5]; 97.2% and 104% in [6]. The growth in test [7] is 99.8% and 104%; in [8] it was 102% and 106%; in test [9] it was 97.3% and 95.3%; in test [10], 106%; in test [11] it was 110%; in test [12], 97.5%. Also, the growth in test [13] was 102%; in test [14] it was 88.3% and 87.1%; in test [15], 100% and 105%; in test [16] it was 107% and 106%; in [17] it was 101% and 97%; in test [18] it was 93.2% and 108%. Further, the growth in test [19] is 103% and 96.8%; in [20], 82.6% and 96.5%.

For `O=C(CCCOc1ccc(Br)cc1)Nc1ncc(Cc2ccc(F)cc2)s1`, the growth is 38.6% in [1]; 49.1% in test [2]; 55% in test [3]; 76.5% in test [4]; 80.4% in [5]; 72.9% in test [6]. The growth in test [7] is 68.8%; in test [8], 50.2%; in [9], 64.6%; in test [10], 76.8%; in test [11], 93.3%; in test [12], 77%. The growth in test [13] is 82.7%; in test [14] it was 62.6%; in test [15], 86.5%; in test [16], 72.9%; in [17], 37%; in test [18] it was 76.7%. Moreover, the growth in test [19] is 64.4%; in test [20], 73.8%.

For `O=C(NNc1ccccc1)C1CCCN1` (stereo not given), the growth was 40.5% in test [1]; 62.3% in test [2]; 90.7% in test [3]; 94.1% in [4]; 82.3% in [5]; 77% in test [6]. In addition, the growth in [7] is 89.1%; in [8], 16.2%; in test [9] it was 8.66% (active); in test [10], 69.2%; in test [11], 87.5%; in test [12], 69.4%. The growth in [13] is 85.4%; in [14], 33%; in test [15], 84.6%; in test [16] it was 20%; in [17], 13.5%; in test [18], 103%. Further, the growth in test [19] is 46.7%; in [20], 44.3%.

Consider `C=C(CN1CC=CCC1)[C@@H]1CC[C@]2(COC(C)=O)CC[C@]3(C)[C@H](CC[C@@H]4[C@@]5(C)CC[C@H](O)C(C)(C)[C@@H]5CC[C@]43C)[C@@H]12`, for which the growth is 101% in [1]; 79.7% in test [2]; 98.9% in test [3]; 97.1% in [4]; 92.8% in test [5]; 79.6% in [6]. Moreover, the growth in [7] was 99.3%; in [8], 92.3%; in test [9], 100%; in test [10], 105%; in test [11] it was 104%; in [12] it was 109%. Moreover, the growth in test [13] was 97.8%; in [14], 89.4%; in [15] it was 113%; in test [16] it was 99.8%; in test [17] it was 107%; in [18] it was 116%. For the same compound, the growth is 85.4% in test [19] and 92.4% in test [20].
